We go through 8 compounds from PubChem BioAssay (NCI).

Among the test systems are SR leukemia; RPMI-8226 leukemia; OVCAR-8 ovarian; OVCAR-5 ovarian; OVCAR-4 ovarian; SK-OV-3 ovarian; IGROV1 ovarian; OVCAR-3 ovarian; HS 578T breast; NCI/ADR-RES ovarian; T-47D breast; BT-549 breast; MDA-MB-435 melanoma; SW-620 colon; MCF7 breast; HCT-116 colon; HCC-2998 colon; KM12 colon; MDA-MB-468 breast.
Holding throughout (experiment): NCI-60 one-dose screen, 48 h (100 = growth as untreated, 0 = no growth, -100 = all killed)
Holding throughout (conditions): 10 µM unless noted

The panel holds about 83,000 compounds, 20% with a hit somewhere; the sample as a whole holds those more often.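 Cell lines were cultured in 96-well plates, exposed to a single compound concentration, and assessed for percent growth 48 hours later.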 Values without a mark were called inactive. Activity calls are given as the source filed them. The calls were made as follows: active = growth percent below 10; inactive = the rest.

In the case of `Cc1cccc(NC(=O)CN2CCN(c3ncnc4c3cnn4-c3ccccc3)CC2)c1`, the growth with SR leukemia was 55.9%; with RPMI-8226 leukemia, 75.2%; with OVCAR-8 ovarian, 96%; in the assay on OVCAR-5 ovarian it was 94.7%; with OVCAR-4 ovarian, 91.4%; in the assay with SK-OV-3 ovarian, 99.7%. Moreover, the growth with IGROV1 ovarian was 83.9%; in the assay with OVCAR-3 ovarian, 98.9%; with HS 578T breast, 88.2%; in the assay with NCI/ADR-RES ovarian, 89.4%; in the assay with T-47D breast it was 72.1%; with BT-549 breast it was 89.9%. Also, the growth in the assay on MDA-MB-435 melanoma is 93.4%; in the assay with SW-620 colon, 92%; with MCF7 breast, 74.8%; in the assay on HCT-116 colon, 58.6%; with HCC-2998 colon, 107%; with KM12 colon, 90.4%. Besides, in the assay on MDA-MB-468 breast, the growth was 89.2%.

For the compound `CC1(C)CC[C@]2(C(=O)Nc3ccccc3)CC[C@]3(C)C(=CCC4[C@@]5(C)C[C@@H](O)[C@H](O)[C@@](C)(CO)C5CC[C@]43C)C2C1` (some centres not stated), the growth with SR leukemia is 15.2%; in the assay on RPMI-8226 leukemia, 9.08% (active); with OVCAR-8 ovarian it was 62.7%; with OVCAR-5 ovarian it was 86.2%; with OVCAR-4 ovarian, 58.9%; with SK-OV-3 ovarian it was 65.5%. Further, the growth with IGROV1 ovarian is 79%; in the assay on OVCAR-3 ovarian it was 73.4%; with HS 578T breast, 62.8%; in the assay with NCI/ADR-RES ovarian it was 61.4%; in the assay with T-47D breast it was 26.9%; in the assay on BT-549 breast, 57%. Besides, the growth is 47.9% in the assay with MDA-MB-435 melanoma; 72.2% with SW-620 colon; 19.6% with MCF7 breast; 34.3% in the assay on HCT-116 colon; 81.9% in the assay with HCC-2998 colon; 55.7% in the assay on KM12 colon. In the assay on MDA-MB-468 breast, the growth was 22.2%.

Turning to `O=[N+]([O-])c1ccc(/C=C/c2nc3ccccc3n3c(=S)[nH]nc23)cc1`, the growth with SR leukemia was 71.6%; in the assay on RPMI-8226 leukemia it was 56.5%; with OVCAR-8 ovarian, 83%; in the assay with OVCAR-5 ovarian, 89.1%; with OVCAR-4 ovarian, 82.5%; in the assay with SK-OV-3 ovarian, 105%. The growth with IGROV1 ovarian is 78.3%; in the assay with OVCAR-3 ovarian, 69.9%; with HS 578T breast, 75.7%; with NCI/ADR-RES ovarian, 85.2%; with T-47D breast, 67.5%; in the assay on BT-549 breast, 59.1%. In addition, the growth in the assay on MDA-MB-435 melanoma is 82.8%; in the assay with SW-620 colon it was 87.3%; in the assay with MCF7 breast it was 51.2%; in the assay on HCT-116 colon, 70.6%; with HCC-2998 colon, 93.4%; with KM12 colon it was 79.3%. The growth in the assay on MDA-MB-468 breast was 66.5%.

On to `Cc1cc2nc3c4ccccc4n(CCNCCN(C)C)c3nc2cc1C`, for which the growth in the assay on SR leukemia was -1.38% (active); in the assay on RPMI-8226 leukemia, -25.9% (active); in the assay on OVCAR-8 ovarian, 24.2%; in the assay with OVCAR-5 ovarian it was 39.5%; in the assay on OVCAR-4 ovarian it was 33%; in the assay with SK-OV-3 ovarian, 68.8%. In addition, the growth in the assay with IGROV1 ovarian was 20%; in the assay with OVCAR-3 ovarian, 40.5%; with HS 578T breast, 44.9%; in the assay on NCI/ADR-RES ovarian, 24.6%; with T-47D breast, 52.2%; with BT-549 breast it was 23.8%. Moreover, the growth with MDA-MB-435 melanoma was 8.22% (active); in the assay on SW-620 colon, -19.6% (active); in the assay on MCF7 breast, -28.8% (active); in the assay with HCT-116 colon, -57.8% (active); with HCC-2998 colon, -56.7% (active); in the assay with KM12 colon it was 27.4%. The growth in the assay with MDA-MB-468 breast was -54.4% (active).

For `COc1ccc(/C=C/c2n(Cc3ccc4ccccc4c3)c3ccccc3[n+]2Cc2ccc3ccccc3c2)cc1`, the growth in the assay on SR leukemia was -34.9% (active); in the assay on RPMI-8226 leukemia, -48.5% (active); in the assay with OVCAR-8 ovarian it was -75.2% (active); with OVCAR-5 ovarian, -98.4% (active); in the assay on OVCAR-4 ovarian it was -65% (active); in the assay on SK-OV-3 ovarian it was -95.7% (active). The growth in the assay with IGROV1 ovarian is -76.2% (active); in the assay with OVCAR-3 ovarian, -82.8% (active); with HS 578T breast it was -59.3% (active); in the assay with NCI/ADR-RES ovarian, -53.4% (active); with T-47D breast, -70.1% (active); in the assay with BT-549 breast, -93.1% (active). The growth is -91.1% (active) in the assay with MDA-MB-435 melanoma; -96.2% (active) in the assay with SW-620 colon; -71.3% (active) in the assay on MCF7 breast; -95.3% (active) in the assay with HCT-116 colon; -84.3% (active) with HCC-2998 colon; -84.5% (active) with KM12 colon. Besides, the growth in the assay on MDA-MB-468 breast was -83.9% (active).

With `Cc1ccc(C2CC(c3ccc(S(=O)(=O)NCCNc4nc(Nc5ccc(F)cc5)nc(N(C)C)n4)cc3)=Nc3c(N)nc(N)nc3N2)cc1` (configuration not stated), the growth with SR leukemia is -6.57% (active); in the assay with RPMI-8226 leukemia, 6.3% (active); in the assay on OVCAR-8 ovarian it was 52%; with OVCAR-5 ovarian, 92.6%; with OVCAR-4 ovarian it was 53.2%; in the assay with SK-OV-3 ovarian, 101%. For the same compound, the growth with IGROV1 ovarian was 69.8%; in the assay on OVCAR-3 ovarian, 67.5%; with HS 578T breast, 65.2%; in the assay on NCI/ADR-RES ovarian, 88.9%; in the assay on T-47D breast, 53%; with BT-549 breast it was 58%. In addition, the growth was 55.2% in the assay on MDA-MB-435 melanoma; 54.1% in the assay with SW-620 colon; 18.7% in the assay with MCF7 breast; 27.2% in the assay with HCT-116 colon; 32.4% in the assay with HCC-2998 colon; 40.9% with KM12 colon. Moreover, the growth in the assay on MDA-MB-468 breast was -12.8% (active).

For the compound `COc1cc2c(c(OC)c1OC)C(=O)CC(c1cccc(NC(=O)c3cc(NC(=O)[C@@H](N)CO)ccc3C)c1)O2` (some centres not stated), the growth in the assay on SR leukemia was 100%; in the assay with RPMI-8226 leukemia, 108%; in the assay on OVCAR-8 ovarian, 104%; in the assay with OVCAR-5 ovarian, 101%; with OVCAR-4 ovarian, 112%; with SK-OV-3 ovarian it was 111%. The growth in the assay on IGROV1 ovarian was 114%; in the assay on OVCAR-3 ovarian it was 121%; with HS 578T breast it was 110%; in the assay on NCI/ADR-RES ovarian, 104%; in the assay with T-47D breast, 110%; in the assay with BT-549 breast it was 121%. Further, the growth in the assay on MDA-MB-435 melanoma was 120%; in the assay on SW-620 colon, 119%; with MCF7 breast, 103%; in the assay on HCT-116 colon it was 116%; in the assay on HCC-2998 colon, 115%; in the assay on KM12 colon, 108%. Besides, the growth with MDA-MB-468 breast is 92.6%.

In the case of `COc1ccc(NC(=O)[C@H](CO)NC(=O)OC(C)(C)C)cc1C(=O)Nc1cccc(C2CC(=O)c3c(cc(OC)c(OC)c3OC)O2)c1` (some centres not stated), the growth in the assay on SR leukemia was 25.3%; in the assay on RPMI-8226 leukemia, 23%; in the assay with OVCAR-8 ovarian, 26.3%; in the assay with OVCAR-5 ovarian, 113%; in the assay with OVCAR-4 ovarian, 57.7%; with SK-OV-3 ovarian it was 87.8%. Also, the growth was 43.1% in the assay with IGROV1 ovarian; 47.7% in the assay with OVCAR-3 ovarian; 53.6% with HS 578T breast; 71.6% in the assay with NCI/ADR-RES ovarian; 25.8% in the assay with T-47D breast; 12.7% in the assay with BT-549 breast. Moreover, the growth in the assay on MDA-MB-435 melanoma is 41.1%; with SW-620 colon, 73.9%; in the assay with MCF7 breast, 30%; in the assay on HCT-116 colon it was 32.3%; in the assay with HCC-2998 colon it was 83%; in the assay on KM12 colon, 43.8%. In the assay on MDA-MB-468 breast, the growth is 36.2%.
